# Data as given in ChEMBL document CHEMBL1157539, “Thousands of chemical starting points for antimalarial lead identification” (Nature, 2010).
# Assays:
# Type in all cases: functional
# [1] = system: Plasmodium falciparum; test: GSK_TCMDC: Inhibition of Plasmodium falciparum 3D7 in whole red blood cells, using parasite LDH activity as an index of growth. Test compounds present at 2uM
# [2] = system: Plasmodium falciparum; test: GSK_TCMDC: Inhibition of Plasmodium falciparum Dd2 in whole red blood cells, using parasite LDH activity as an index of growth. Test compounds present at 2uM
# [3] = system: HepG2; test: GSK_TCMDC: Percent inhibition of human HepG2 cell line. Test compounds present at 10uM.
SMILES,Inhibition [1] [%],Inhibition [2] [%],Inhibition [3] [%]
Cc1ccnc(-n2c(C)cc(C=C3SC(=Nc4ccccc4)N(Cc4ccco4)C3=O)c2C)c1,99,98,0
CCOc1cc(C(=O)NC2CC(C)(C)N(C)C(C)(C)C2)ccc1-c1nc2cc(Cl)c(Cl)cc2[nH]1,100,49,64
COc1cccc(C(=O)NCCc2cccc(Cl)c2)c1OCc1ccccc1,85,0,0
Cc1c(C(=O)N(C)C)sc2c1c(=O)n(Cc1ccccc1)c(=O)n2CC(=O)Nc1ccccc1F,97,98,13
CCc1n[nH]c(C(=O)Nc2cccc(N3CCCC3)c2)c1C,81,52,15
Nc1ncc(-c2ccc(NC(=O)Nc3cc(C(F)(F)F)ccc3F)cc2)c(N)n1.O=C(O)C(F)(F)F,99,21,96
COc1ccc(CCN(C)CCCCNC(=O)c2ccc(NC(=O)c3ccc(Cl)cc3)cc2)c(OC)c1,87,0,12
COc1ccc2nccc([C@@H](O)CN3CCC(NCc4nc5c(F)cccc5[nH]4)CC3)c2c1.O=C(O)C(=O)O,100,6,0
CC(C)CN(Cc1c(O)ccc2[nH]c(-c3ccc(F)cc3F)nc12)CC(C)C,98,92,11
Fc1ccc2[nH]c(-c3cccc(-c4ccc(CNCc5cnn(-c6ccccc6)n5)cc4)c3)nc2c1.O=C(O)C(F)(F)F,98,22,18
Cc1ccc(C(C(=O)Nc2ccc(N3CCNCC3)c(Cl)c2)c2ccccc2)cc1 (stereo not given),97,93,23
CC(=O)Nc1ccc2[nH]cc(C3CCN(CC4CCN(C(=O)/C=C/c5ccc(Cl)c(Cl)c5)CC4)CC3)c2n1,100,99,21
COc1ccc2[nH]ccc(=NN=Cc3ccccc3Cl)c2c1,100,99,29
COc1ccc(C2C(C(=O)Nc3ccccc3)=C(C)Nc3c(C(=O)Nc4ccccc4)cnn32)cc1 (stereo not given),85,66,13
CN(Cc1cccc(F)c1)C1CCN(c2cc(NC(=O)c3ccc(F)cc3)ccn2)C1.O=C(O)C(F)(F)F (stereo not given),83,14,7
Cc1ncccc1-c1cccc2c(NC(=O)Nc3ccc4nccc(N5CCN(C)CC5)c4c3)cccc12.Cl,100,96,19
Cl.O=C(C=Cc1cccc(F)c1)NC1CCC(CCN2CCc3ccc(-c4cnccn4)cc3CC2)CC1 (stereo not given),100,67,51
Cn1c(CN2CCC(N3CCc4cc(NC(=O)c5ccco5)ccc43)C2)cc2ccccc21 (stereo not given),91,92,0
CCCS(=O)(=O)c1nc(S(=O)(=O)c2ccc(Cl)cc2)c(N2CCCCC2)s1,87,34,3
O=c1ccccn1CCCC1CCCCN1 (stereo not given),96,0,0
Cc1ccc(CNC(=O)c2cnc(N3CCN(c4ccncc4)CC3)c(Cl)c2)cc1.O=C(O)C(F)(F)F,92,6,27
CCCCOc1c(CNCCCCCCNCc2ccc3ccccc3c2OCCCC)ccc2ccccc12.CS(=O)(=O)O,96,89,99
COc1cc(NC2CCCC(NCc3cn(S(=O)(=O)c4ccccc4)c4ccccc34)C2)nc2ccccc12 (stereo not given),100,61,4
COCCNCc1ncsc1-c1ccc2c(Nc3cc(O)ccc3C)ccnc2c1,100,40,9
O=C(Nc1ccccc1)Nc1cccc(-c2nn3c(OCCN4CCCC4)cccc3c2-c2ccncc2)c1,100,98,30
CC(C)CCOc1ccc(NC(=O)c2cccs2)cc1,95,95,11
NS(=O)(=O)c1cccc(-c2ccc3ncc(N4CCOCC4)nc3c2)c1,96,74,17
CCNc1cc(C(=O)N[C@@H](Cc2cccc(F)c2)[C@H](O)CNC(C)CCCC(C)C)cc(N2CCCCS2(=O)=O)c1.Cl (stereo not given in full),98,97,0
CSC1=NC(C)(C)CC2(CC(c3cccc(C)c3)c3cc(Cl)c(O)cc3O2)N1 (stereo not given),100,73,0
COC(=O)c1cccc(N2CCN(CCCNC(=O)/C(=C/C=C/c3cc4cc(Cl)c(Cl)cc4[nH]3)OC)CC2)c1.Cl,100,59,38
